# Results taken from PubChem BioAssay (Tox21).
# Values joined by “and” are separate entries in the source; they are usually repeats but may differ in a detail not shown here. Equal entries are not always repeated. Results filed as inconclusive are left out. Active and inactive are the calls of the source. Calls come from the whole dose curve; as a rule, active = well fitted curve in the direction sought with a large enough effect in the repeat runs; inconclusive = weak or mixed curves; inactive = no such curve, though single readings can be large; an effect the other way counts as inactive or inconclusive.
# Test: qHTS assay for identifying genotoxic compounds that show differential cytotoxicity against isogenic chicken DT40 cell lines with known DNA damage response pathways - wild type cell line (AID 743012); note: nearly all actives have a fitted effect of over 60% in size; note: potency is the fitted concentration of half-maximal effect
# Conditions: DT40 wild type chicken cells viability, CellTiter-Glo, 40 h; series mostly up to 68.4 µM; activity change, negative = cytotoxicity: at the top concentration
# Outline: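 Wild-type DT40 cells (300/well) exposed to compounds for 40 hours at 37 C/5% CO2. Viability read by CellTiter-Glo luminescence after 30 min at room temperature.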
# % is set by controls: 0 for no effect and ±100 for the full control effect.
Compound,Potency,"activity change, negative = cytotoxicity"
OC(C#CCN1CCCC1)(c1ccccc1)c1ccccc1,23.7 µM (active),
CC(C)(CO)[N+](=O)[O-],,3.52% (inactive)
CCO[Si](CCCCl)(OCC)OCC,,7.42% (inactive)
O=C1C(O)=C(O)C(=O)C(O)=C1O,,15.1% (inactive)
O=C(O)C(S)C(S)C(=O)O (stereo unspecified),,-3.38% (inactive)
CNC(=O)CN(CCN(CCN(CC(=O)[O-])CC(=O)NC)CC(=O)[O-])CC(=O)[O-].O.[Gd+3],inactive,
O=[N+]([O-])c1ccc(NCCO)c(OCCO)c1,,-13.2% (inactive)
O=C(OCCCCCCOC(=O)c1ccccc1)c1ccccc1,61.1 µM (active),
CCC(C)c1cc(C(C)(C)C)c(O)c(C(C)(C)C)c1 (stereo unspecified),,0.814% (inactive)
Nc1cc(C(=O)O)c(O)c(S(=O)(=O)O)c1,,-3.01% (inactive)
COc1ccc(C)cc1[N+](=O)[O-],,3.84% [at 95 µM] (inactive)
CC(C)O.CC(C)O.CCOC(=O)/C=C(\C)O.CCOC(=O)/C=C(\C)O.[Ti],,-1.06% (inactive)
CC(C)CC(=O)C1C(=O)c2ccccc2C1=O,,-1.26% (inactive)
CCNc1cc(O)ccc1C,,3.35% (inactive)
C/C=C/C(=O)CC,,-1.32% [at 18.2 µM] (inactive)
CN1CCC(N(Cc2cccs2)c2ccccc2)CC1,9.44 µM (active),
CCOc1ccc(N=Nc2ccc(/C=C/c3ccc(N=Nc4ccc(OCC)cc4)cc3S(=O)(=O)O)c(S(=O)(=O)O)c2)cc1,,18.5% (inactive)
CCCCOC(=O)CCCCCCCC(=O)OCCCC,,-1.59% (inactive)
CCCCCCCC#N,,0.445% (inactive)

# Test: qHTS assay for identifying genotoxic compounds that show differential cytotoxicity against isogenic chicken DT40 cell lines with known DNA damage response pathways - Rev3 mutant cell line (AID 743014); note: nearly all actives have a fitted effect of over 55% in size; note: potency is the fitted concentration of half-maximal effect
# Conditions: chicken DT40 Rev3-/- viability, CellTiter-Glo, 40 h; series mostly up to 68.4 µM; activity, negative = cytotoxicity: at the top concentration
Compound,Potency,"activity, negative = cytotoxicity"
CN(C)CCCN1c2ccccc2Sc2ccccc21,5.69 µM (active),
Cc1nn(C)c(Oc2ccccc2)c1/C=N/OCc1ccc(C(=O)OC(C)(C)C)cc1,0.0024 µM (active),
C=C(C)C(=O)OCC,,4.97% [at 95 µM] (inactive)
COc1ccc(S(=O)(=O)N2C(=O)[C@@](c3ccccc3OC)(N3C[C@H](O)C[C@H]3C(=O)N(C)C)c3cc(Cl)ccc32)c(OC)c1,61.1 µM (active),
O=C(O)CC(=O)C(=O)O,,0.934% [at 95 µM] (inactive)
COc1cc2nc(N(C)CCCNC(=O)C3CCCO3)nc(N)c2cc1OC (stereo unspecified),,0.0671% [at 31.4 µM] (inactive)
O=C(O)C1(C(=O)Nc2ccc(Cl)cc2Cl)CC1,68.6 µM (active),
CCCCCCCCCOS(=O)(=O)O,,7.08% (inactive)
CCO[Si](CCCCl)(OCC)OCC,,-4.53% (inactive)
O=C(O)C(S)C(S)C(=O)O (stereo unspecified),,-0.023% (inactive)
CNC(=O)CN(CCN(CCN(CC(=O)[O-])CC(=O)NC)CC(=O)[O-])CC(=O)[O-].O.[Gd+3],inactive,
O=C(OCCCCCCOC(=O)c1ccccc1)c1ccccc1,61.1 µM (active),
CCC(C)c1cc(C(C)(C)C)c(O)c(C(C)(C)C)c1 (stereo unspecified),,0.872% (inactive)
COc1ccc(C)cc1[N+](=O)[O-],,2.96% [at 95 µM] (inactive)
CC(C)O.CC(C)O.CCOC(=O)/C=C(\C)O.CCOC(=O)/C=C(\C)O.[Ti],,-19.4% (inactive)
CC(C)CC(=O)C1C(=O)c2ccccc2C1=O,,6.32% (inactive)
CCOc1ccc(N=Nc2ccc(/C=C/c3ccc(N=Nc4ccc(OCC)cc4)cc3S(=O)(=O)O)c(S(=O)(=O)O)c2)cc1,,-5.24% (inactive)
CCCCCCCC#N,,-1.11% (inactive)

# Test: qHTS assay for identifying genotoxic compounds that show differential cytotoxicity against isogenic chicken DT40 cell lines with known DNA damage response pathways - Rad54/Ku70 mutant cell line (AID 743015); note: nearly all actives have a fitted effect of over 60% in size; note: potency is the fitted concentration of half-maximal effect
# Conditions: DT40 Rad54/Ku70 mutant viability, CellTiter-Glo, 40 h; series mostly up to 66.8 µM; activity change, negative = cytotoxicity: at the top concentration
Compound,"activity change, negative = cytotoxicity",Potency
Nc1c(CC(=O)O)cccc1C(=O)c1ccc(Br)cc1,11.5% (inactive),
CCCCCCCC/C=C\CCCCCCCC(=O)OCC,9.22% (inactive),
CN(Cc1ccc(C(C)(C)C)cc1)Cc1cccc2ccccc12,-2.04% (inactive),
COc1cc2c(cc1OC)C(C(C(=O)N(CCc1ccc(OC)c(OC)c1OC)CCc1ccc(OC)c(OC)c1OC)c1ccccc1)=NCC2 (stereo unspecified),,11.9 µM (active)
CCN(CC)CCNC(=O)c1cc(Br)c(N)cc1OC,4.69% (inactive),
CC1OC(=O)C(C)OC1=O (stereo unspecified),-2.27% (inactive),
CCCCC/C=C\C/C=C\CCCCCCCC(=O)NC(C)c1ccccc1 (stereo unspecified),0.369% (inactive),
OCc1cc(C(O)CNCCCCCCOCCCCc2ccccc2)ccc1O (stereo unspecified),,5.31 µM (active) and 3.35 µM (active)
C=C(C)C(=O)OCCO,6.78% [at 95.1 µM] (inactive),
CC/C=C\CCOC(=O)CC,14.7% (inactive),
O=C1c2ccccc2S(=O)(=O)N1CCCCN1CCN(c2ncccn2)CC1,-7.88% (inactive),
OC(C#CCN1CCCC1)(c1ccccc1)c1ccccc1,,26.6 µM (active)
CC(C)(CO)[N+](=O)[O-],10.6% (inactive),
O=C1C(O)=C(O)C(=O)C(O)=C1O,0.835% (inactive),
O=[N+]([O-])c1ccc(NCCO)c(OCCO)c1,-2.13% (inactive),
Nc1cc(C(=O)O)c(O)c(S(=O)(=O)O)c1,4.01% (inactive),
CCNc1cc(O)ccc1C,-12% (inactive),
C/C=C/C(=O)CC,4.11% [at 18.2 µM] (inactive),
CN1CCC(N(Cc2cccs2)c2ccccc2)CC1,,10.6 µM (active)
CCCCOC(=O)CCCCCCCC(=O)OCCCC,14.2% (inactive),

# Test: qHTS assay to identify small molecule antagonists of the androgen receptor (AR) signaling pathway - cell viability counter screen (AID 743033; note: nearly all actives have a fitted effect of over 45% in size)
# Conditions: AR-bla HEK293 viability, CellTiter-Glo luminescence, 16 h; series mostly up to 58.5 µM; activity change, negative = cytotoxicity: at the top concentration
Compound,"activity change, negative = cytotoxicity",Potency
Nc1c(CC(=O)O)cccc1C(=O)c1ccc(Br)cc1,6.89% (inactive),
CCCCCCCC/C=C\CCCCCCCC(=O)OCC,0.466% (inactive),
CN(Cc1ccc(C(C)(C)C)cc1)Cc1cccc2ccccc12,,inactive
COc1cc2c(cc1OC)C(C(C(=O)N(CCc1ccc(OC)c(OC)c1OC)CCc1ccc(OC)c(OC)c1OC)c1ccccc1)=NCC2 (stereo unspecified),-12.2% (inactive),
CCN(CC)CCNC(=O)c1cc(Br)c(N)cc1OC,3.49% (inactive),
CC1OC(=O)C(C)OC1=O (stereo unspecified),0.244% (inactive),
CCCCC/C=C\C/C=C\CCCCCCCC(=O)NC(C)c1ccccc1 (stereo unspecified),3.27% (inactive),
O=C(O)CC(=O)C(=O)O,-3.78% [at 78.9 µM] (inactive),
C=C(C)C(=O)OCCO,2.48% [at 78.9 µM] (inactive),
CC/C=C\CCOC(=O)CC,14.7% (inactive),
COc1cc2nc(N(C)CCCNC(=O)C3CCCO3)nc(N)c2cc1OC (stereo unspecified),6.51% [at 27 µM] (inactive),
CCCCCCCCCOS(=O)(=O)O,-7.04% (inactive),
O=C1c2ccccc2S(=O)(=O)N1CCCCN1CCN(c2ncccn2)CC1,-4.92% (inactive),
OC(C#CCN1CCCC1)(c1ccccc1)c1ccccc1,-2.1% (inactive),
CC(C)(CO)[N+](=O)[O-],3.77% (inactive),
CCO[Si](CCCCl)(OCC)OCC,1.67% (inactive),
O=C1C(O)=C(O)C(=O)C(O)=C1O,8.98% (inactive),
O=C(O)C(S)C(S)C(=O)O (stereo unspecified),3.57% (inactive),
CNC(=O)CN(CCN(CCN(CC(=O)[O-])CC(=O)NC)CC(=O)[O-])CC(=O)[O-].O.[Gd+3],,inactive
O=[N+]([O-])c1ccc(NCCO)c(OCCO)c1,9.39% (inactive),
CCC(C)c1cc(C(C)(C)C)c(O)c(C(C)(C)C)c1 (stereo unspecified),0.776% (inactive),
Nc1cc(C(=O)O)c(O)c(S(=O)(=O)O)c1,0% (inactive),
COc1ccc(C)cc1[N+](=O)[O-],7.92% [at 78.9 µM] (inactive),
CC(C)O.CC(C)O.CCOC(=O)/C=C(\C)O.CCOC(=O)/C=C(\C)O.[Ti],0.825% (inactive),
CCNc1cc(O)ccc1C,-0.713% (inactive),
C/C=C/C(=O)CC,-1.98% [at 15.1 µM] (inactive),
CN1CCC(N(Cc2cccs2)c2ccccc2)CC1,-3.67% (inactive),
CCOc1ccc(N=Nc2ccc(/C=C/c3ccc(N=Nc4ccc(OCC)cc4)cc3S(=O)(=O)O)c(S(=O)(=O)O)c2)cc1,0.379% (inactive),
CCCCOC(=O)CCCCCCCC(=O)OCCCC,5.86% (inactive),
